# Where “and” joins values, the source holds several entries; their conditions need not be identical. Equal values may be shown once. Inconclusive results are not listed. Entries that show only a call come without a potency. Calls of active or inactive are those of the source. Calls follow the shape of the dose curve; as a rule, active = well fitted inhibition curve with a large enough effect in the repeat runs; inconclusive = weak or mixed curves; inactive = no such curve, though single readings can be large or run the other way.
# Molecular target: Cytochrome P450 2C19 (Homo sapiens) (UniProt P33261)
# Assay: Cytochrome P450 Family 2 Subfamily C Member 19 (CYP2C19) small molecule antagonists: luciferase reporter qHTS assay (AID 1671197); also: nearly all actives have a fitted effect of over 65% in size
# Conditions: P450-Glo CYP2C19 enzyme, luciferin luminescence, 1 h; series mostly up to 52.9 µM
# In short: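 First, compounds are pinned into enzyme-substrate mix and held 10 min at room temperature. Second, NADPH regeneration solution is added and plates incubate 1 h at 37C. Third, detection reagent is added and luminescence read after 20 min.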
# Potency is read from the fitted curve at half-maximal effect.
# Sequence of Cytochrome P450 2C19 (Homo sapiens) (P33261 whole entry, looked up): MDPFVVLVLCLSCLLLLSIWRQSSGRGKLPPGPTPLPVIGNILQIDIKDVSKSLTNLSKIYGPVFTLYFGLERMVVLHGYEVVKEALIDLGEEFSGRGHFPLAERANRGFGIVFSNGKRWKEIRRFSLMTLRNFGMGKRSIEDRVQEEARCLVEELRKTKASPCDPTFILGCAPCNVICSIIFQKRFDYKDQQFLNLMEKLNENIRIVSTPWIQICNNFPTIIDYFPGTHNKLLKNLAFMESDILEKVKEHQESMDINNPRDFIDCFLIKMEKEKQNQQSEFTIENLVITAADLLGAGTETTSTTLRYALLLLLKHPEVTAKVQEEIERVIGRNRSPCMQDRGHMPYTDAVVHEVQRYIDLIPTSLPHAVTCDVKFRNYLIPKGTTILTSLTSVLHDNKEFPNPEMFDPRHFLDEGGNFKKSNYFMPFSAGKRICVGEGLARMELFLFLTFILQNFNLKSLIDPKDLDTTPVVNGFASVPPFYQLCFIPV
row,Structure (SMILES),Potency
1,CC(=O)N/N=C/c1ccc([N+](=O)[O-])o1,inactive
2,CC1(CN2CCC(n3c(=O)[nH]c4ccccc43)CC2)OCc2ccccc2-n2cccc21 (stereo not given),21.9 µM (active)
3,COC(=O)c1nc(Cl)c(Cl)nc1N,inactive
4,CC(O)c1ccccc1 (stereo not given),inactive
5,CCC1CO1 (stereo not given),inactive
6,C=CC(C)(CCC=C(C)C)OC(=O)CC(C)C (stereo not given),35.6 µM (active)
7,COc1cc(Nc2c(C#N)cnc3cc(OCCCN4CCN(C)CC4)c(OC)cc23)c(Cl)cc1Cl,inactive
8,c1cc(N(CC2CO2)CC2CO2)ccc1Cc1ccc(N(CC2CO2)CC2CO2)cc1 (stereo not given),63.3 µM (active)
9,CC1=C(Br)C(=O)C(Br)=C/C1=C(/c1ccccc1S(=O)(=O)O)c1cc(Br)c(O)c(Br)c1C,27.2 µM (active)
10,C=CC(=O)[O-].C=CC(=O)[O-].[Zn+2],27.6 µM (active)
11,N#[N+]c1ccc2c(S(=O)(=O)[O-])cccc2c1O,20 µM (active)
12,CCCCC(CC)CN (stereo not given),inactive
13,C[C@H]1C[C@H](O)c2ccsc2S1(=O)=O,inactive
14,CCC(C)COC(=O)CC(C)C (stereo not given),inactive
15,N#CCCN(CCO)CCO,inactive
16,N#CCc1ccc(Cl)cc1Cl,79.6 µM (active)
17,CCOC(=O)/C=C/C(=O)OCC,inactive
18,CCCCCCC(C)(C)C(=O)O,71 µM (active)
19,C=C(C)CCCC(C)CCO (stereo not given),39.9 µM (active)
20,c1ccc2c(c1)CCc1ccccc1N2,8 µM (active) and 8.71 µM (active)

row,Structure (SMILES),Potency
1,CCc1ccccc1,inactive
2,CCOC(=O)[C@H](CCc1ccccc1)N[C@@H](C)C(=O)N(CC(=O)O)C1Cc2ccccc2C1,6.92 µM (active)
3,CCCC(=O)C(=O)O,inactive
4,CCC(OCCCOC)OC(C)=O (stereo not given),inactive
5,Cc1cc(C)c(N)cc1C,7.94 µM (active)
6,CN1C(C(=O)Nc2ccccn2)=C(O)c2sccc2S1(=O)=O,inactive
7,NC(=O)c1ccncc1,inactive
8,COC(=O)CCS,70.4 µM (active)
9,CC(C)(c1ccccc1)c1ccccc1,inactive
10,O=C(OC(=O)c1ccccc1)c1ccccc1,inactive
11,CCCC(C(=O)OCCN(CC)CC)(c1ccccc1)c1ccccc1,21.9 µM (active)
12,Cc1cscn1,inactive
13,CCCCCC#CC(=O)OC,inactive
14,O=[N+]([O-])c1cc(C2CCCCC2)c(O)c([N+](=O)[O-])c1,39.8 µM (active)
15,O=C(O)C[C@H](NC(=O)OCc1ccccc1)C(=O)O,inactive
16,CC1(C)S[C@@H]2[C@H](NC(=O)C(c3ccccc3)S(=O)(=O)O)C(=O)N2[C@H]1C(=O)O (stereo not given in full),inactive
17,COC(=O)CS,inactive
18,Nc1ccc(N=Nc2ccccc2)c(N)c1,24.7 µM (active)
19,Cc1ccco1,inactive
20,C[C@]12CC[C@@H]3c4ccc(O)cc4CC[C@H]3[C@@H]1CC[C@@H]2OC(=O)CCC1CCCC1,14.2 µM (active)

# Molecular target: Cytochrome P450 2C9 (Homo sapiens) (UniProt P11712)
# Assay: Cytochrome P450 Family 2 Subfamily C Member 9 (CYP2C9) small molecule antagonists: luciferase reporter qHTS assay (AID 1671198); also: nearly all actives have a fitted effect of over 50% in size
# Conditions: P450-Glo CYP2C9 enzyme assay, luciferin luminescence; series mostly up to 115 µM
# In short: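 P450-Glo proluciferin substrate with CYP2C9 enzyme; 10 min RT preincubation, then NADPH regeneration 1 h at 37C; luciferin detection reagent 20 min RT, luminescence in relative luminescence units.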
# Sequence of Cytochrome P450 2C9 (Homo sapiens) (P11712 whole entry, looked up): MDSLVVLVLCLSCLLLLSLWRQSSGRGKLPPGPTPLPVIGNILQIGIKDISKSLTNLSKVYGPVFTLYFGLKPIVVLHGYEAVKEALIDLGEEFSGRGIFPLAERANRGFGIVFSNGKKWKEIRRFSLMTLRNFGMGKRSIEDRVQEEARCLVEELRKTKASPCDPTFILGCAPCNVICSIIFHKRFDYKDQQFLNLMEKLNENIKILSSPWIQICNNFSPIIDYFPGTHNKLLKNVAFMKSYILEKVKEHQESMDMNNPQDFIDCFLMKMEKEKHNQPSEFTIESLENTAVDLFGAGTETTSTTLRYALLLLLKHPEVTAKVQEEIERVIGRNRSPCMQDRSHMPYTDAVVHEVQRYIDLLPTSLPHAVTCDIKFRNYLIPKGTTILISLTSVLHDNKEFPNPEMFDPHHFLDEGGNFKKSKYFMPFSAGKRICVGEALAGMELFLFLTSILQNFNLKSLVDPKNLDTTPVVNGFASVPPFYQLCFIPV
row,Structure (SMILES),Potency
1,CC(=O)N/N=C/c1ccc([N+](=O)[O-])o1,inactive
2,CC1(CN2CCC(n3c(=O)[nH]c4ccccc43)CC2)OCc2ccccc2-n2cccc21 (stereo not given),13.8 µM (active)
3,COC(=O)c1nc(Cl)c(Cl)nc1N,inactive
4,CC(O)c1ccccc1 (stereo not given),inactive
5,CCC1CO1 (stereo not given),inactive
6,C=CC(C)(CCC=C(C)C)OC(=O)CC(C)C (stereo not given),35.6 µM (active)
7,COc1cc(Nc2c(C#N)cnc3cc(OCCCN4CCN(C)CC4)c(OC)cc23)c(Cl)cc1Cl,inactive
8,c1cc(N(CC2CO2)CC2CO2)ccc1Cc1ccc(N(CC2CO2)CC2CO2)cc1 (stereo not given),17.8 µM (active)
9,CC1=C(Br)C(=O)C(Br)=C/C1=C(/c1ccccc1S(=O)(=O)O)c1cc(Br)c(O)c(Br)c1C,15.3 µM (active)
10,C=CC(=O)[O-].C=CC(=O)[O-].[Zn+2],61.8 µM (active)
11,N#[N+]c1ccc2c(S(=O)(=O)[O-])cccc2c1O,39.9 µM (active)
12,CCCCC(CC)CN (stereo not given),inactive
13,C[C@H]1C[C@H](O)c2ccsc2S1(=O)=O,inactive
14,CCC(C)COC(=O)CC(C)C (stereo not given),71 µM (active)
15,N#CCCN(CCO)CCO,inactive
16,N#CCc1ccc(Cl)cc1Cl,inactive
17,CCOC(=O)/C=C/C(=O)OCC,inactive
18,CCCCCCC(C)(C)C(=O)O,31.7 µM (active)
19,C=C(C)CCCC(C)CCO (stereo not given),39.9 µM (active)
20,c1ccc2c(c1)CCc1ccccc1N2,40.1 µM (active) and 13.8 µM (active)

row,Structure (SMILES),Potency
1,CCc1ccccc1,inactive
2,CCOC(=O)[C@H](CCc1ccccc1)N[C@@H](C)C(=O)N(CC(=O)O)C1Cc2ccccc2C1,15.5 µM (active)
3,CCCC(=O)C(=O)O,inactive
4,CCC(OCCCOC)OC(C)=O (stereo not given),inactive
5,Cc1cc(C)c(N)cc1C,35.5 µM (active)
6,CN1C(C(=O)Nc2ccccn2)=C(O)c2sccc2S1(=O)=O,13.8 µM (active)
7,NC(=O)c1ccncc1,inactive
8,COC(=O)CCS,inactive
9,CC(C)(c1ccccc1)c1ccccc1,inactive
10,O=C(OC(=O)c1ccccc1)c1ccccc1,inactive
11,CCCC(C(=O)OCCN(CC)CC)(c1ccccc1)c1ccccc1,13.8 µM (active)
12,Cc1cscn1,inactive
13,CCCCCC#CC(=O)OC,63.3 µM (active)
14,O=[N+]([O-])c1cc(C2CCCCC2)c(O)c([N+](=O)[O-])c1,8.91 µM (active)
15,O=C(O)C[C@H](NC(=O)OCc1ccccc1)C(=O)O,inactive
16,CC1(C)S[C@@H]2[C@H](NC(=O)C(c3ccccc3)S(=O)(=O)O)C(=O)N2[C@H]1C(=O)O (stereo not given in full),inactive
17,COC(=O)CS,inactive
18,Nc1ccc(N=Nc2ccccc2)c(N)c1,31 µM (active)
19,Cc1ccco1,inactive
20,C[C@]12CC[C@@H]3c4ccc(O)cc4CC[C@H]3[C@@H]1CC[C@@H]2OC(=O)CCC1CCCC1,17.8 µM (active) and 17.4 µM (active)
